Assay results as given in the supplement of paper PMC9694430.
Structures can show the parent of a compound that is named as a salt.

Columns and labels:
Assay in all cases: thermal shift delta Tm vs DMSO control; higher = stronger stabilization (binding)
Details in all cases: 12.5 µM; protein concentration 2 µM
[1] = test system: LOC_OS02G45750-cb003
Procedure, shortened: (§1)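 The melting temperature shift given here is a triplicate mean, measured against protein that received only DMSO. Melting temperatures came from Boltzmann fits of differential scanning fluorimetry data on E. coli-expressed, purified rice kinase domain constructs. Each 19.5 μl well contained 2 μM kinase, 100 mM potassium phosphate pH 7.5, 150 mM NaCl, 10% glycerol, 5 × SYPRO Orange and compound in DMSO. Plates were scanned from 25°C to 95°C at 0.05°C/s.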

[2] = test system: LOC_OS02G54510-cb004
Procedure, shortened: as §1

[3] = test system: LOC_OS03G04050-cb001
Procedure, shortened: as §1

[4] = test system: LOC_OS03G12390-cb001
Procedure, shortened: as §1

[5] = test system: LOC_OS03G27990-cb004
Procedure, shortened: as §1

[6] = test system: LOC_OS03G50450-cb001
Procedure, shortened: as §1

[7] = test system: LOC_OS03G50810-cb003
Procedure, shortened: as §1

[8] = test system: LOC_OS04G35114-cb001
Procedure, shortened: as §1

[9] = test system: T1, LOC_OS04G38480-cb003
T1 sequence (whole entry): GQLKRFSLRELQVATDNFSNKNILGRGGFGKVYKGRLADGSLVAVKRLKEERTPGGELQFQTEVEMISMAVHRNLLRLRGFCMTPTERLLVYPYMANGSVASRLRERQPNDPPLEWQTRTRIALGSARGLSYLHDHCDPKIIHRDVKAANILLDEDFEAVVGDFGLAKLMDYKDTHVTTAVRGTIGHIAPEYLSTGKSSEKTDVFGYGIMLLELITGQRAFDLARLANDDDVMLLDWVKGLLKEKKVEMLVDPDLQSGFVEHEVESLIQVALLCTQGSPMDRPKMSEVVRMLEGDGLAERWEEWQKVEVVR
Procedure, shortened: as §1

[10] = test system: T2, LOC_OS04G41100-cb001
T2 sequence (whole entry): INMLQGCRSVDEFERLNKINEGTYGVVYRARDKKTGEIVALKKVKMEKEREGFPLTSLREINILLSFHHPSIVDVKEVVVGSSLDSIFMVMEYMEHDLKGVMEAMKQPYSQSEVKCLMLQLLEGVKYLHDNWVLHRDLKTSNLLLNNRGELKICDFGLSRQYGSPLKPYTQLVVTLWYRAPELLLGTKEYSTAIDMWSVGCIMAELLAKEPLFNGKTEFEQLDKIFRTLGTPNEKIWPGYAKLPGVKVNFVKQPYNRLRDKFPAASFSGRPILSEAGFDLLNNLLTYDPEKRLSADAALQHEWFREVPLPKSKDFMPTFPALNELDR
Procedure, shortened: as §1

[11] = test system: LOC_OS04G57630-cb004
Procedure, shortened: as §1

[12] = test system: LOC_OS05G07850-cb002
Procedure, shortened: as §1

[13] = test system: LOC_OS05G16824-cb004
Procedure, shortened: as §1

[14] = test system: LOC_OS05G28520-cb001
Procedure, shortened: as §1

[15] = test system: LOC_OS05G30820-cb001
Procedure, shortened: as §1

[16] = test system: LOC_OS05G43570-cb004
Procedure, shortened: as §1

[17] = test system: LOC_OS06G16330-cb003
Procedure, shortened: as §1

[18] = test system: T3, LOC_OS06G22820-cb001
T3 sequence (whole entry): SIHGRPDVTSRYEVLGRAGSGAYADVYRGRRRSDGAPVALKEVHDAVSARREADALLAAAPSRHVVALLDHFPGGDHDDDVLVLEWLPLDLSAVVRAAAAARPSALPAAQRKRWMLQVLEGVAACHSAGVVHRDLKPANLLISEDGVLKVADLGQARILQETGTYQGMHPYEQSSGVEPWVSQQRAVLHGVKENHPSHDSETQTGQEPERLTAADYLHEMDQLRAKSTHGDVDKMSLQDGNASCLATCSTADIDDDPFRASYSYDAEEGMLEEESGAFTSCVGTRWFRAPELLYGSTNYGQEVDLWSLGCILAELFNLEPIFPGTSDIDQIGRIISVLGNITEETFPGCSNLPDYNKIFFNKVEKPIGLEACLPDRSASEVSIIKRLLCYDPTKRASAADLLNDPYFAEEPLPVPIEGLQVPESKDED
Procedure, shortened: as §1

[19] = test system: LOC_OS07G06570-cb004
Procedure, shortened: as §1

[20] = test system: LOC_OS07G07230-cb001
Procedure, shortened: as §1

Chain of LOC_OS06G16330-cb003 (as listed by the source): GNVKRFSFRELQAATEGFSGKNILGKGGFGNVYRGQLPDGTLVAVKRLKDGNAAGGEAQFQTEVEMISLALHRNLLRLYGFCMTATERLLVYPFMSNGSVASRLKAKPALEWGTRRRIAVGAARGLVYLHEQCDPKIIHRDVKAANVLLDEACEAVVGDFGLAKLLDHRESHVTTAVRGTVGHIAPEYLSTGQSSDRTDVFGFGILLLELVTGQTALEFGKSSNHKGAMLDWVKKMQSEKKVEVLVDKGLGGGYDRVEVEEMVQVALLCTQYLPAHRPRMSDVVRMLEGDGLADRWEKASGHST

| Compound | thermal shift delta Tm [1] | thermal shift delta Tm [2] | thermal shift delta Tm [3] | thermal shift delta Tm [4] | thermal shift delta Tm [5] | thermal shift delta Tm [6] | thermal shift delta Tm [7] | thermal shift delta Tm [8] | thermal shift delta Tm [9] | thermal shift delta Tm [10] | thermal shift delta Tm [11] | thermal shift delta Tm [12] | thermal shift delta Tm [13] | thermal shift delta Tm [14] | thermal shift delta Tm [15] | thermal shift delta Tm [16] | thermal shift delta Tm [17] | thermal shift delta Tm [18] | thermal shift delta Tm [19] | thermal shift delta Tm [20] |
| --- | --- | --- | --- | --- | --- | --- | --- | --- | --- | --- | --- | --- | --- | --- | --- | --- | --- | --- | --- | --- |
| CCN1C(=O)CNc2ncc(-c3ccc(-c4nc[nH]n4)nc3C)nc21 | 1.71 °C | -0.29 °C | -0.03 °C | -0.17 °C | -0.12 °C | -0.24 °C | -0.05 °C | 0.7 °C | 0.95 °C | -0.13 °C | -0.18 °C | 0.15 °C | -3.58 °C | 0.29 °C | 0.42 °C | -0.33 °C | -0.44 °C | 0.23 °C | 0.95 °C | 0.66 °C |
| CN(C)Cc1cccc(N/C(=C2\C(=O)Nc3cc(C(N)=O)ccc32)c2ccccc2)c1 | 1.35 °C | 0.37 °C | 0.38 °C | 3.49 °C | 3.05 °C | 0.35 °C | 1.47 °C | 3.48 °C | 0.38 °C | 0.47 °C | 0.27 °C | 5.34 °C | 2.95 °C | 0.22 °C | 0.46 °C | 0.7 °C | 0.53 °C | 0.79 °C | 1.03 °C | 0.16 °C |
| C[C@H](NC(=O)/C(C#N)=C/c1cccc(Br)n1)c1ccccc1 | -0.81 °C | -0.57 °C | 0.05 °C | -2.64 °C | -2.84 °C | 0.09 °C | -1.35 °C | -1.1 °C | 0.59 °C | -0.11 °C | -1.13 °C | -0.94 °C | -17.3 °C | -0.45 °C | 0.31 °C | -0.67 °C | -1.56 °C | 0.13 °C | 0.17 °C | -0.47 °C |
| CNC(=O)Nc1ccc(-c2nc(N3CC4CCC(C3)O4)c3cnn(C4CCC5(CC4)OCCO5)c3n2)cc1 | 0.68 °C | 0.19 °C | 0.28 °C | 0.26 °C | 0.16 °C | 0.34 °C | -0.43 °C | 0.16 °C | 1.69 °C | 0.57 °C | 0.62 °C | 0.66 °C | -1.09 °C | 0.58 °C | 0.69 °C | 0.65 °C | -0.11 °C | 0.61 °C | 0.67 °C | 0.15 °C |
| Cc1n[nH]c2ncc(C(=O)N3CCC[C@H]3c3ccc(Cl)cc3)cc12 | 0.21 °C | 0.12 °C | 0.41 °C | 0.13 °C | 0.35 °C | 0.17 °C | 0.18 °C | 0.28 °C | 0.98 °C | 0.46 °C | 0.01 °C | 0.81 °C | -6.54 °C | 0.03 °C | 0.26 °C | 0.19 °C | 0.11 °C | 0.56 °C | 1.74 °C | 0.45 °C |
| Cc1ccc(Nc2nccc(N(C)c3ccc4c(C)n(C)nc4c3)n2)cc1S(N)(=O)=O | 3.91 °C | 1.36 °C | 0.35 °C | 1.04 °C | 0.21 °C | 0.3 °C | 1.55 °C | 4.77 °C | 1.08 °C | 3.24 °C | 0.96 °C | 8.97 °C | 4.72 °C | 0.97 °C | 0.39 °C | 1.48 °C | 3.83 °C | 0.9 °C | 1.14 °C | 0.54 °C |
| CNC(=O)c1cc(Oc2ccc(NC(=O)Nc3ccc(Cl)c(C(F)(F)F)c3)cc2)ccn1 [Sorafenib Tosylate] | 2.62 °C | 1.95 °C | 0.83 °C | 1.41 °C | 0.39 °C | 0.77 °C | 1.06 °C | 0.98 °C | 2.2 °C | 1.53 °C | 1.2 °C | 9.63 °C | 1.35 °C | 1.33 °C | 0.5 °C | 1.5 °C | 1.91 °C | 2.15 °C | 1.66 °C | 0.6 °C |
| Cc1cccc(CC(=O)N2CCc3c2ccc(-c2cn(C)c4ncnc(N)c24)c3F)n1 | 1.87 °C | 0.61 °C | 0.63 °C | 0.44 °C | 0.12 °C | 0.29 °C | 0.3 °C | 0.7 °C | 3.73 °C | 0.27 °C | 1.09 °C | 2.24 °C | 0.43 °C | 0.62 °C | 0.47 °C | 0.42 °C | 1.13 °C | 0.75 °C | 1.03 °C | 1.75 °C |
| C[C@H](Nc1ncnc2[nH]cnc12)c1cc2ccc(F)cc2nc1-c1ccccn1 | 0.75 °C | 0.11 °C | 0.38 °C | 0.1 °C | 0.16 °C | 0.69 °C | 0.49 °C | 0.44 °C | 1.43 °C | 0.13 °C | 0.18 °C | 0.48 °C | 0.99 °C | 0.62 °C | 0.48 °C | 0.58 °C | 0.43 °C | 0.53 °C | 0.76 °C | 0.2 °C |
| Nc1nc(N)c(N=O)c(OCC2CCCCC2)n1 | 0.64 °C | 0.21 °C | 0.46 °C | 3.99 °C | 2.79 °C | 0.35 °C | 0.92 °C | 1.13 °C | 1.28 °C | 0.59 °C | 0.27 °C | 8.06 °C | 1.8 °C | 0.61 °C | 0.8 °C | 0.23 °C | 2.17 °C | 0.95 °C | 1.43 °C | -0.02 °C |
| CNC(=O)c1cc(COc2nnc(Nc3ccc(Cl)cc3)c3ccoc23)ccn1 [Telatinib] | 0.27 °C | 0.15 °C | 0.24 °C | -0.25 °C | 0.21 °C | 0.19 °C | 0.38 °C | 0.7 °C | 1.95 °C | 1.53 °C | 0.3 °C | 0.35 °C | -3.58 °C | 0.37 °C | 0.56 °C | 0.21 °C | -0.23 °C | 0.39 °C | 0.17 °C | 0.1 °C |
| COc1ccc(COc2ccc(Cc3cnc(N)nc3N)cc2OC)cc1 | 0.53 °C | 0.05 °C | 0.43 °C | -0.14 °C | 0.29 °C | 0.04 °C | 0.55 °C | 0.34 °C | 1.41 °C | 0.24 °C | 0.05 °C | 0.49 °C | -1.41 °C | 0.33 °C | 0.26 °C | 0.4 °C | 1.65 °C | 0.41 °C | 0.82 °C | -0.38 °C |
| CCn1cc(-c2ccnc3[nH]c(-c4cccc(CN(C)C)c4)cc23)c(-c2ccc(NC(=O)N(C)C)cc2)n1 | 2.5 °C | 0.45 °C | 0.74 °C | 0.47 °C | 0.5 °C | 0.98 °C | 1.14 °C | 1.02 °C | 1.93 °C | 1.22 °C | 1.27 °C | 8.63 °C | 0.47 °C | 0.42 °C | 0.52 °C | 0.64 °C | 4.22 °C | 0.71 °C | 1.35 °C | 0.42 °C |
